# From PubChem BioAssay (NCATS)
# Inconclusive results are not listed. Entries that show only a call come without a potency. Activity calls are given as the source filed them. Unless noted, calls come from the whole dose curve; as a rule, active = well fitted curve in the direction sought with a large enough effect; inconclusive = small, poorly fitted or top-dose-only effect, or another doubt; inactive = no such curve, though single readings can be large; an effect the other way counts as inactive or inconclusive.
# Tests used:
# [1] = target: Thioredoxin reductase 1, cytoplasmic (Rattus norvegicus) (UniProt O89049); test: qHTS Assay for Inhibitors of Mammalian Selenoprotein Thioredoxin Reductase 1 (TrxR1) (AID 488773); details: Potency: inhibition;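 note: drop in NADPH fluorescence over an 8 min run after selenite addition; series mostly up to about 57 µM; nearly all actives have a fitted effect of over 40% in size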
# Summary of the method: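 Inhibition is scored from the loss of NADPH fluorescence between first and last reads of an 8-min kinetic run. Selenite (400 uM) was the substrate, added after 15 min compound preincubation at room temperature.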
# [2] = target: M-phase phosphoprotein 8 (Homo sapiens) (UniProt Q99549); test: qHTS Validation Assay for Inhibitors for MPP8 Chromodomain Interactions with Methylated Histone Tails (AID 488949);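 note: 50 nM MPP8 with 50 nM peptide preformed then compounds added for 30 min; AlphaScreen signal from MPP8 chromodomain bound to biotinylated H3K9me3 peptide; top concentration of the series differs between compounds; nearly all actives have a fitted effect of over 55% in size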
# Summary of the method: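 50 nM MPP8 + 50 nM b-H3K9me3 peptide, PBS pH 7.4/0.01% Tween-20, 30 min RT; + cpd 30 min RT; + AlphaScreen donor/Ni-chelate acceptor beads 10 ug/mL final, 30 min dark; luminescence read.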
# [3] = target: Chromobox protein homolog 1 (Homo sapiens) (UniProt P83916); test: qHTS Validation Assay for Inhibitors of HP1-beta Chromodomain Interactions with Methylated Histone Tails (AID 488953);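 note: loss of AlphaScreen luminescence from HP1-beta binding biotinylated H3K9me3 peptide; series mostly up to about 110 µM; nearly all actives have a fitted effect of over 50% in size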
# Summary of the method: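 Disruption of preformed HP1-beta:H3K9me3 peptide complexes (both 50 nM, PBS pH 7.4 with 0.01% Tween-20) is measured by AlphaScreen after 30 min compound exposure at room temperature, using streptavidin donor and nickel chelate acceptor beads at 10 ug/mL final.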
# [4] = target: Methanococcus maripaludis chaperonin (MmCpn) (UniProt Q6LX38); test: High-Throughput Screening for Modulators of Cytosolic Chaperonin Activity: MmCpn Primary Screen (AID 488978);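 note: 50 nM MmCpn enzyme hydrolysing 30 µM ATP at 37 °C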
# Summary of the method: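 Steps: chaperonin 50 nM final; add compound, 5 min RT; start with ATP, 30 uM final; hold 10 min at 37C; add ADP Transcreener HTRF reagent, 5 min; read ex 320, em 590 and 665 nm.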
# [5] = target: Transient receptor potential cation channel subfamily V member 1 (Homo sapiens) (UniProt Q8NER1); test: HTS Assay for Compounds that Act as Enhancers of the Vanilloid Receptor 1 (AID 488979)
# Summary of the method: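 Calcium influx kinetics via Fluo-8 (480/520 nm) in TRPV1-expressing cells, 2000/well cultured overnight at 35.5C. Compound-alone read 3 min (agonist phase), followed by EC20 capsaicin challenge for 2 min (enhancer phase).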
# [6] = target: Thyrotropin receptor (Homo sapiens) (UniProt P16473); test: qHTS Assay for Antagonists of the Thyroid Stimulating Hormone Receptor (AID 488980); note: series mostly up to about 58 µM
# Summary of the method: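 Readout is cAMP by HTRF competition between cellular cAMP and cAMP-d2 for a cryptate-labelled antibody. Antagonism was assessed in TSHR-transfected HEK293 cells stimulated with 4 nM TSH (EC80, final) in the presence of RO 20-1724.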
# [7] = target: D(1A) dopamine receptor (Homo sapiens) (UniProt P21728); test: HTS Assay for Allosteric Agonists of the Human D1 Dopamine Receptor: Primary Screen for Agonists (AID 488981)
# Summary of the method: (§1)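 Calcium flux in an inducible, force-coupled HEK293 Trex D1 line (overnight at 30 C): agonist mode is the 180 s kinetic read after compound; potentiator mode is the following 180 s read after dopamine at EC20.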
# [8] = target: D(1A) dopamine receptor (Homo sapiens) (UniProt P21728); test: HTS Assay for Allosteric Agonists of the Human D1 Dopamine Receptor: Primary Screen for Potentiators (AID 488982)
# Summary of the method: as §1
# [9] = target: D(1A) dopamine receptor (Homo sapiens) (UniProt P21728); test: HTS Assay for Allosteric Agonists of the Human D1 Dopamine Receptor: Primary Screen for Antagonists (AID 488983);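 note: calcium flux response to an EC80 dopamine challenge measured with no-wash dye; nearly all actives have a fitted effect of over 65% in size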
# Summary of the method: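 Kinetic fluorescence at 1 cycle/sec tracked intracellular calcium in force-coupled, tetracycline-inducible HEK293 T-REx D1 cells. Loss of response to an EC80 dopamine dose, given 180 s after compound, marked antagonists.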
# [10] = Validation screen for small molecules that induce genotoxicity in human embryonic kidney (HEK293T) cells expressing luciferase-tagged ELG1 (AID 493106)
# Summary of the method: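 Cells were dispensed at 2,000 per well, then 23 nL compound or DMSO was pinned in. After 16 hr at 37 °C and 5% CO2, ONE-Glo reagent was added. Luciferase activity was measured following 30 min at room temperature.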
# [11] = target: ATPase family AAA domain-containing protein 5 (Homo sapiens) (UniProt Q96QE3); test: Validation screen for small molecules that inhibit ELG1-dependent DNA repair in human embryonic kidney (HEK293T) cells expressing luciferase-tagged ELG1 (AID 493107);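 note: cells co-treated with the DNA-damaging agent 5-fluorouridine alongside compound; series mostly up to about 46 µM; inhibitors lower the ELG1-luciferase luminescence signal; nearly all actives have a fitted effect of over 70% in size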
# Summary of the method: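 Cells are dispensed in 1536-well format, then 5-fluorouridine and compound are pinned in. After a 16 hr incubation at 37 °C and 5% CO2, ONE-Glo is added and luciferase measured on a CCD imager.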
# [12] = target: Thyrotropin-releasing hormone receptor (Homo sapiens) (UniProt P34981); test: qHTS for Small Molecule Agonists and Allosteric Enhancers of Human TRH Receptor: Validation Screen for Agonists (AID 493127;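 active = calcium activation more than 3 SD above the typical response in the agonist read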;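 note: intracellular calcium rise by fluo-8 fluorescence before TRH EC20 addition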); details: TRH receptor agonist cell assay; at 2 µM; stronger effect = higher value
# Summary of the method: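 Compounds are added by online pintool to dye-loaded TRHR cells while fluorescence is recorded every second. A rise in calcium signal during the agonist read marks activation; a later 10 nM TRH addition (EC20) serves the separate enhancer mode.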
# [13] = Nrf2 qHTS screen for inhibitors: Validation (AID 493153; active = well fitted inhibition curve with a large enough effect in the main read-out, with a control signal flat, not every such curve was filed as active); details: Potency: luciferase luminescence; viability change: measured here: cytotoxicity max response
# Summary of the method: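 A549 ARE_Fluc, 5% FBS OPTI-MEM; cpd titration, 18-24 h, 37°C/5% CO2. Read 1: CellTiter-Fluor (Ex 405/Em 525), cytotox. Read 2: luciferase lum, Nrf2 activity.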
# [14] = qHTS for Inhibitors of Cell Surface uPA Generation: Validation Assay (AID 493164);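 note: RAW 264.7 macrophage cells exposed to compound for 18 h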
# Summary of the method: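 ATP-Lite luminescence read-out: ATP remains high when uPA activity-dependent LF translocation into the cytoplasm is blocked. RAW 264.7 cells, 18 h compound exposure at 37 C; 7-point titration, 2.45 nM to 38.3 uM final.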
# [15] = target: Galactokinase (Homo sapiens) (UniProt P51570); test: qHTS Validation Assay for Inhibitors of Human Galactokinase (GALK) (AID 493189)
# Summary of the method: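 5 nM GALK / 100 uM galactose / 35 uM ATP, 20 mM HEPES pH8.0, 5 mM MgCl2, 60 mM NaCl, 1 mM DTT, 0.01% BSA (final). RT 1 h; Kinase-Glo Plus luminescence.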
# [16] = Validation screen for small molecules that induce DNA re-replication in SW480 colon adenocarcinoma cells (AID 504364)
# Summary of the method: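 Image-based qHTS: compounds were incubated with SW480 cells for 48 hr, nuclei stained with Hoechst, and per-nucleus fluorescence intensity scanned to flag cells with excess DNA content.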
# [17] = target: Peptidyl-prolyl cis-trans isomerase NIMA-interacting 1 (Homo sapiens) (UniProt Q13526); test: qHTS Validation Assay to Find Inhibitors of Pin1 (AID 504536; active = well fitted inhibition curve with a large enough effect in the polarisation, with a control signal flat, not every such curve was filed as active; the % refers to the polarisation)
# Summary of the method: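 Fluorescence polarization competition: compounds (titration) displace HiFluor-488-labeled Pin1-1b peptide from Pin1 (0.3 uM final) in pH 7.5 HEPES buffer with DTT, 10 min at room temperature; %Activity normalized to no-enzyme wells, curves fitted.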
# [18] = target: Phosphoglycerate kinase, glycosomal (Trypanosoma brucei brucei) (UniProt P07378); test: qHTS Validation Assay to Find Inhibitors of Phosphoglycerate Kinase (AID 504547)
# Summary of the method: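 Luminescence end-point (Kinase-Glo Plus, 10 min) after a 60 min room-temperature coupled reaction. GAPDH at 100nM final supplies 1,3-BPG to PGK. Buffer: 100mM TEA pH 7.6, 5mM MgCl2, 0.01% Tween-20. Wells lacking PGK served as controls.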
# [19] = target: Flap endonuclease 1 (Homo sapiens) (UniProt P39748); test: qHTS Validation Assay for the Inhibitors of Human Flap endonuclease 1 (FEN1) (AID 488816)
# Summary of the method: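 qHTS format: compounds and 10 nM FEN1 incubated 15 min at room temperature before adding 50 nM substrate. Cleavage followed by reads at 0 and 15 min; normalized data fitted to a four-parameter Hill curve.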
# [20] = target: ATP-dependent 6-phosphofructokinase (Trypanosoma brucei brucei) (UniProt O15648); test: qHTS Assay to Find Inhibitors of T. brucei phosphofructokinase: hit validation (AID 492961);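 note: luminescence reports ADP formed as PFK phosphorylates fructose-6-phosphate with ATP; series mostly up to about 51 µM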
# Summary of the method: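 Measures ADP output of PFK (1.25 nM) at 0.1 mM ATP, 0.5 mM F6P, pH 8.0 TEA buffer with 5 mM MgCl2. No-enzyme wells define full inhibition; uninhibited enzyme wells define zero.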
# Thyrotropin-releasing hormone receptor (Homo sapiens), sequence (P34981 whole entry, looked up): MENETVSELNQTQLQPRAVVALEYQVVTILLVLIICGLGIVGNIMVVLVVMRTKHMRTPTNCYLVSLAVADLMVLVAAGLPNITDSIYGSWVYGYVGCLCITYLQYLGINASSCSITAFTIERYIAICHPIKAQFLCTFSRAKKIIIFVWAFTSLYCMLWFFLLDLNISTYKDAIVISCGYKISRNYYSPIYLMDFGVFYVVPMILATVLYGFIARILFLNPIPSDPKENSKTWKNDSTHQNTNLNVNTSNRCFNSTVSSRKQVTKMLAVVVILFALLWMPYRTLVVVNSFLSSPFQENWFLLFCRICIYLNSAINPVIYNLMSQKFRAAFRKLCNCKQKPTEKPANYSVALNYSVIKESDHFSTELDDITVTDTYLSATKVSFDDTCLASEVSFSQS
# Peptidyl-prolyl cis-trans isomerase NIMA-interacting 1 (Homo sapiens), sequence (Q13526 whole entry, looked up): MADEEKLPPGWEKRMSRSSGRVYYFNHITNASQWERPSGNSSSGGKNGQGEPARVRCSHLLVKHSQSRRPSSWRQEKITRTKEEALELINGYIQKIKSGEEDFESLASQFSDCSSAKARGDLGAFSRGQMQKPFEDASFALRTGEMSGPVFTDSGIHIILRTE
# D(1A) dopamine receptor (Homo sapiens), sequence (P21728 whole entry, looked up): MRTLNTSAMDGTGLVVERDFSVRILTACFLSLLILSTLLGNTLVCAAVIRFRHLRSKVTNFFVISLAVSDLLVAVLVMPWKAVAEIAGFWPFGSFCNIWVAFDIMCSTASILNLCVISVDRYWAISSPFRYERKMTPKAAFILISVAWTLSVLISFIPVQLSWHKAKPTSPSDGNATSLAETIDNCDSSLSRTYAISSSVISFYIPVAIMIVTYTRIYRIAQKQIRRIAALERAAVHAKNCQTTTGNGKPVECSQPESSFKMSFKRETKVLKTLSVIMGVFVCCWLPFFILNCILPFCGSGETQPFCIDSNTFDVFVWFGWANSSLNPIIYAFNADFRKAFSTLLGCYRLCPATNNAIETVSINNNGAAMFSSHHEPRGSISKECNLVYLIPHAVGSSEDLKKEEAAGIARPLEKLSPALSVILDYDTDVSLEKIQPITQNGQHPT
# Galactokinase (Homo sapiens), sequence (P51570 whole entry, looked up): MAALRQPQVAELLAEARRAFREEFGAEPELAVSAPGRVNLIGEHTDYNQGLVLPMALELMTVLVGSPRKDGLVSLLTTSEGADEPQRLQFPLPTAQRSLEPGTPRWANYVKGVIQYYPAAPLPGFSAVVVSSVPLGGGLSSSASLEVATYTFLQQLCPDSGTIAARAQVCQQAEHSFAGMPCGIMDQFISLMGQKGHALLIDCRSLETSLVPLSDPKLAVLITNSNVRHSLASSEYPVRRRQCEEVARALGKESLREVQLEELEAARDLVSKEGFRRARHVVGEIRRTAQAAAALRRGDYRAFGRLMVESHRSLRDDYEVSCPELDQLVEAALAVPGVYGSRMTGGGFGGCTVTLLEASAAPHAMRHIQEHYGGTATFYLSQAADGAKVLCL
# Phosphoglycerate kinase, glycosomal (Trypanosoma brucei brucei), sequence (P07378 whole entry, looked up): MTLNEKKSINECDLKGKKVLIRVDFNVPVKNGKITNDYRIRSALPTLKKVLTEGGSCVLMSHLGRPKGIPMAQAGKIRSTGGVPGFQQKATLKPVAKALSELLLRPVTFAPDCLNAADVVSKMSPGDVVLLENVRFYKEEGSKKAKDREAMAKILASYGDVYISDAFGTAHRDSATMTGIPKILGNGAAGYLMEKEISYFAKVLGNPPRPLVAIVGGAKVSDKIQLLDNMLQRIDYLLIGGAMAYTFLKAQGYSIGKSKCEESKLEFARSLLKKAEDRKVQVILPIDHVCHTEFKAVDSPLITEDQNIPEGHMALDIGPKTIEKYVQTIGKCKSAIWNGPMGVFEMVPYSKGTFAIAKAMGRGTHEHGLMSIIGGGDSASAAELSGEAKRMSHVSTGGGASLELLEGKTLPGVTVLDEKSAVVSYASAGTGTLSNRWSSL
# Thyrotropin receptor (Homo sapiens), sequence (P16473 whole entry, looked up): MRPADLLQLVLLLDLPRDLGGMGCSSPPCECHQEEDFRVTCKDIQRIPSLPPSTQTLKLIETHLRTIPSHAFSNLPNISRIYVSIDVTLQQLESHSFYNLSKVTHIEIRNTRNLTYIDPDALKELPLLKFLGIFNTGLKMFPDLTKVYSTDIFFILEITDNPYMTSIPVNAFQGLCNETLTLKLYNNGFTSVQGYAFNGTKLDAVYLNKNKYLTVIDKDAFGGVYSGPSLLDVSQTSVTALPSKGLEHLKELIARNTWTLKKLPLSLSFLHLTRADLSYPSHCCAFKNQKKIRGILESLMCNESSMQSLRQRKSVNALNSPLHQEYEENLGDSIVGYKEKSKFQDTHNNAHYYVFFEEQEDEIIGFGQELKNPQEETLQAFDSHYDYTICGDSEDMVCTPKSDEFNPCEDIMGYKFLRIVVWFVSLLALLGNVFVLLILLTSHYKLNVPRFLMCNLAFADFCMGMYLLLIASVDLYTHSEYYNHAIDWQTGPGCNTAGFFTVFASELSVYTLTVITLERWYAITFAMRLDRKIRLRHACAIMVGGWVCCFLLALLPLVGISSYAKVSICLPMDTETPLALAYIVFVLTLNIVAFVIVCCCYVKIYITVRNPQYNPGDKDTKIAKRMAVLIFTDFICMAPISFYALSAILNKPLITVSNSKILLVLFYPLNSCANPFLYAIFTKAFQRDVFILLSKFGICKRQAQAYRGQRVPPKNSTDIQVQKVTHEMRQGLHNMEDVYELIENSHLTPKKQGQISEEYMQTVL
# Flap endonuclease 1 (Homo sapiens), sequence (P39748 whole entry, looked up): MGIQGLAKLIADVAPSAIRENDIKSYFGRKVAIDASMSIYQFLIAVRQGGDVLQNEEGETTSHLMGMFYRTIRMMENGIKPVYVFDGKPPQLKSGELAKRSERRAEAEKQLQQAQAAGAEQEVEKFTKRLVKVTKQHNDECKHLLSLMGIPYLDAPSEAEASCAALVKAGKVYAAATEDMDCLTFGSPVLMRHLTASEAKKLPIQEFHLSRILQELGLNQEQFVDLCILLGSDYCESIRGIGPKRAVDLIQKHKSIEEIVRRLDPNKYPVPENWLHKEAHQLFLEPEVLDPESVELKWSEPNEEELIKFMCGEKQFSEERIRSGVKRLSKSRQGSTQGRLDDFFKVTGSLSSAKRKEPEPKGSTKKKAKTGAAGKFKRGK
# Methanococcus maripaludis chaperonin (MmCpn), sequence (Q6LX38 1-543): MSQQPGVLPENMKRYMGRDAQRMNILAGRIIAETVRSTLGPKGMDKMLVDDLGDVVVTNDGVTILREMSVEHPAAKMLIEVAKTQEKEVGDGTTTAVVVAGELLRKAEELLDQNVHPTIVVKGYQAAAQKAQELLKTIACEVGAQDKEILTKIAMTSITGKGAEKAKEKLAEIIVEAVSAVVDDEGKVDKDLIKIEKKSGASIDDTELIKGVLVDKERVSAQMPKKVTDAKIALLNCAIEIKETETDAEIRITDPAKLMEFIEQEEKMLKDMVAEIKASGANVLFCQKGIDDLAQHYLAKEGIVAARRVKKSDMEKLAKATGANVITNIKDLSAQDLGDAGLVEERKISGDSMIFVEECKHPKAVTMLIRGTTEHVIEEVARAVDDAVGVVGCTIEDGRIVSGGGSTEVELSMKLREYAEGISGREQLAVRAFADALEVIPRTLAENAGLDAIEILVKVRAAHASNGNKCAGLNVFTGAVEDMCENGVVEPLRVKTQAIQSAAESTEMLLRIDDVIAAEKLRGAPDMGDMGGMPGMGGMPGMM
# M-phase phosphoprotein 8 (Homo sapiens), sequence (Q99549 whole entry, looked up): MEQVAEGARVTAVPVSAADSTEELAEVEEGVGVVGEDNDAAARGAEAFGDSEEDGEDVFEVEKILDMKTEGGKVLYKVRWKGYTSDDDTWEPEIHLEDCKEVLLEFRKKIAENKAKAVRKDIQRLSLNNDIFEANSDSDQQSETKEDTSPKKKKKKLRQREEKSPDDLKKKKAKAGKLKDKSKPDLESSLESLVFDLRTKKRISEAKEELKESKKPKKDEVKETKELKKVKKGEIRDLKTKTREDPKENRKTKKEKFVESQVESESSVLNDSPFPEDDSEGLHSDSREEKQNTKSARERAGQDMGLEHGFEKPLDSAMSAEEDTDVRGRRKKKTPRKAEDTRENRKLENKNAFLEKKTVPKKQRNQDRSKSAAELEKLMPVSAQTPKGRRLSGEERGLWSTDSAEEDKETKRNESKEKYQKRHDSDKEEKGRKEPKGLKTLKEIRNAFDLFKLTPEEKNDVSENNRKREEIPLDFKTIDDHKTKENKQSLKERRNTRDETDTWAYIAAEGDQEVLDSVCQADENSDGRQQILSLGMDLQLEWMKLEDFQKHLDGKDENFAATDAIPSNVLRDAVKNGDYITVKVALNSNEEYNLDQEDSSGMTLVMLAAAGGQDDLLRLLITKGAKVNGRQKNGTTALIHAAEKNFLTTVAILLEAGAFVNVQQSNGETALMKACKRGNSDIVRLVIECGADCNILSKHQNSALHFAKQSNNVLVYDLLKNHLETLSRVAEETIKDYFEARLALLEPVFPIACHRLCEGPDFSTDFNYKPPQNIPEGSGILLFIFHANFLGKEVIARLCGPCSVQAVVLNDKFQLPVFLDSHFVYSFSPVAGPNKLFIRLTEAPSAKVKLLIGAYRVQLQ
# ATP-dependent 6-phosphofructokinase (Trypanosoma brucei brucei), sequence (O15648 whole entry, looked up): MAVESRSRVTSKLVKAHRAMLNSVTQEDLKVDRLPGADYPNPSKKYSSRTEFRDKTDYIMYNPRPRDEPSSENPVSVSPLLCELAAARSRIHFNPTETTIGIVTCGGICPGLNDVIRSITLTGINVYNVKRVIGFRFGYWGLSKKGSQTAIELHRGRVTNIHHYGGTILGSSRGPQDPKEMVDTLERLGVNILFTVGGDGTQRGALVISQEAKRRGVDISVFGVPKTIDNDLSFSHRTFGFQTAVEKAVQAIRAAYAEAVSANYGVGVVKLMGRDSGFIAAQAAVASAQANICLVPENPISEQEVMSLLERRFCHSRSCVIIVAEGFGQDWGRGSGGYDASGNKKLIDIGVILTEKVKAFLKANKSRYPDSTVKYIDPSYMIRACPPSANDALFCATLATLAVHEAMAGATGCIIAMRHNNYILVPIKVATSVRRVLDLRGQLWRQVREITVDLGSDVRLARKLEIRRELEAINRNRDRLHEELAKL
structure (smiles),measurement,setting,value
NC(N)=NC(=O)c1nc(Cl)c(N)nc1N,Potency,[1],inactive
same,Potency,[2],inactive
same,Potency,[3],inactive
same,outcome,[4],inactive
same,outcome,[5],inactive
same,outcome,[6],inactive
same,Potency,[7],inactive
same,Potency,[8],inactive
same,Potency,[9],inactive
same,Potency,[10],inactive
same,Potency,[11],inactive
same,activation,[12],0.812% (inactive)
same,Potency,[13],inactive
same,viability change,[13],-5.66%
same,outcome,[14],inactive
same,outcome,[15],inactive
same,outcome,[16],inactive
same,outcome,[17],inactive
same,outcome,[18],inactive
C1COC(NC(C2CC2)C2CC2)=N1,Potency,[1],inactive
same,Potency,[19],inactive
same,Potency,[2],inactive
same,outcome,[4],inactive
same,outcome,[5],inactive
same,outcome,[6],inactive
same,Potency,[7],inactive
same,Potency,[8],inactive
same,Potency,[9],inactive
same,Potency,[10],inactive
same,Potency,[11],inactive
same,activation,[12],-0.312% (inactive)
same,Potency,[13],inactive
same,viability change,[13],-3.72%
same,outcome,[14],inactive
same,outcome,[15],inactive
same,outcome,[16],inactive
same,outcome,[17],inactive
same,outcome,[18],inactive
OC(CCN1CCCCC1)(c1ccccc1)C1CC2C=CC1C2 (centres undefined),Potency,[1],inactive
same,Potency,[19],inactive
same,Potency,[2],inactive
same,Potency,[3],inactive
same,outcome,[4],inactive
same,Potency,[7],inactive
same,Potency,[8],inactive
same,Potency,[9],inactive
same,Potency,[10],inactive
same,Potency,[11],inactive
same,Potency,[13],inactive
same,viability change,[13],-8.46%
same,outcome,[14],inactive
same,outcome,[17],inactive
same,outcome,[18],inactive
CC(C)NCC(O)COc1ccc(COCCOC(C)C)cc1 (centres undefined),Potency,[1],inactive
same,Potency,[19],inactive
same,Potency,[2],inactive
same,outcome,[4],inactive
same,outcome,[5],inactive
same,outcome,[6],inactive
same,Potency,[7],inactive
same,Potency,[8],inactive
same,Potency,[9],inactive
same,outcome,[20],inactive
same,Potency,[10],inactive
same,activation,[12],-0.25% (inactive)
same,Potency,[13],inactive
same,viability change,[13],3.25%
same,outcome,[14],inactive
same,outcome,[15],inactive
same,outcome,[16],inactive
same,outcome,[17],inactive
same,outcome,[18],inactive
N[C@@H]1CONC1=O,Potency,[1],inactive
same,Potency,[19],inactive
same,Potency,[2],inactive
same,outcome,[4],inactive
same,outcome,[5],inactive
same,outcome,[6],inactive
same,Potency,[7],inactive
same,Potency,[8],inactive
same,Potency,[9],inactive
same,outcome,[20],inactive
same,Potency,[10],inactive
same,Potency,[11],inactive
same,Potency,[13],inactive
same,viability change,[13],10.9%
same,outcome,[14],inactive
same,outcome,[15],inactive
same,outcome,[16],inactive
same,outcome,[17],inactive
same,outcome,[18],inactive
NCCCC(N)(C(=O)O)C(F)F (centres undefined),Potency,[1],inactive
same,Potency,[19],inactive
same,Potency,[2],inactive
same,outcome,[4],inactive
same,outcome,[5],inactive
same,outcome,[6],inactive
same,Potency,[7],inactive
same,Potency,[8],inactive
same,Potency,[9],inactive
same,outcome,[20],inactive
same,Potency,[10],inactive
same,Potency,[11],inactive
same,activation,[12],0.938% (inactive)
same,outcome,[14],inactive
same,outcome,[15],inactive
same,outcome,[16],inactive
same,outcome,[17],inactive
same,outcome,[18],inactive
